Results on ten compounds are retold here after PubChem BioAssay (NCATS).

Records with an inconclusive call do not appear. Active and inactive are the calls of the source. Unless noted, calls follow the shape of the dose curve; as a rule, active = well fitted curve in the direction sought with a large enough effect; inconclusive = small, poorly fitted or top-dose-only effect, or another doubt; inactive = no such curve, though single readings can be large; an effect the other way counts as inactive or inconclusive.

Experiment [1] is described as follows: qHTS for differential inhibitors of proliferation of Plasmodium falciparum line W2 (AID 1883).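 Also: parasites grown with compound for 72 h before lysis and staining.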 Also: potency is read from the fitted curve at half-maximal effect. The following applies: Potency: Plasmodium falciparum W2 proliferation inhibition. (Quantitative high-throughput screening tests each substance at several concentrations.)
Experiment [2] is described as follows: qHTS for differential inhibitors of proliferation of Plasmodium falciparum line HB3 (AID 1886).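 Also: parasites grown with compound for 72 h before SYBR Green readout.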 The following applies: Potency: Plasmodium falciparum HB3 proliferation inhibition.
The target of experiment [3] is Ferritin light chain (Equus caballus) (UniProt P02791). Description: qHTS Validation Assay for Identification of Novel General Anesthetics (AID 2323). Also: series mostly up to about 77 µM. A digest of the protocol:
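Normalized fluorescence response, scaled between free 1-AMA and 1-AMA/apoferritin complex, fitted to a four-parameter Hill equation for concentration-effect values. Binding mix: 10 uM horse-spleen apoferritin, 50% saturated 1-AMA in PBS; read 380/535 nm after 10 min.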

For experiment [4], the target named is ATP-dependent DNA helicase Q1 (Homo sapiens) (UniProt P46063). Description: qHTS Validation Assay for Inhibitors of RecQ-Like Dna Helicase 1 (RECQ1) (AID 2353). The essentials: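 50 nM RECQ1T1 preincubated 15 min with compound in Tris pH 8.0 buffer with MgCl2, DTT, Tween-20 and 2.5 ug/ml poly(dI-dC); started with 200 nM TAMRA/BHQ-2 forked duplex and 2 mM ATP. Unwinding read as fluorescence (525/598 nm), two reads 2 h apart.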

Experiment [5] is described as follows: Cytometric Cell-Based qHTS for Inhibitors of the mTORC1 Signaling Pathway in MEF (Tsc2-/-, p53-/-) Cells (AID 2660).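 Also: percent of cells above a phospho-rpS6 to PI ratio cutoff in each well; series mostly up to about 38 µM.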 A digest of the protocol: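 Cells are plated, treated with compound for 24 hrs at 37 degree Celsius, then fixed, blocked and immunostained for phospho-rpS6 Ser235/236. Propidium iodide counterstain follows. Per-well % positive cells is derived from the PI-normalized phospho-S6 signal.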

Experiment [6] is described as follows: High Content Imaging Cell-Based qHTS for Inhibitors of the mTORC1 Signaling Pathway in MEF (Tsc2-/-, p53-/-) Cells (AID 2666).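 Also: percent of cells scored positive for phospho-rpS6 Ser235/236 immunostaining by imaging.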 The essentials: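 Read-out: % positive cells per well, with thresholds from highest- and lowest-signal wells, based on phospho-rpS6 (Ser235/236) intensity normalized to Hoechst nuclear stain. Cells: Tsc2-/-, p53-/- MEFs carrying empty vector; compound 24 hrs, 37 degree Celsius.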

Experiment [7] can be described thus: Cytometry Cell-Based qHTS for Inhibitors of the mTORC1 Signaling Pathway in MEF cells (AID 2668).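 Also: Tsc2-/- p53-/- mouse embryonic fibroblasts stably re-expressing wild-type Tsc2; percent cells positive for phospho-rpS6 Ser235/236 relative to propidium iodide stain; series mostly up to about 38 µM.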 A digest of the protocol:
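In MEFs grown in DMEM + 10% FBS, a 24 hrs compound exposure preceded imaging of phospho-rpS6 Ser235/236 by laser-scanning cytometry.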

The nature of experiment [8]: Validation screen for small molecules that induce DNA re-replication in MCF 10A normal breast cells (AID 463097). Also: nearly all actives have a fitted effect of over 60% in size. A digest of the protocol:
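Following 48 hr compound incubation (37 C, 5% CO2), MCF 10A cells receive Hoechst for 40 min at 37 C. Nuclei are then scanned (excitation 405 nm, emission 500-530 nm) for total fluorescence intensity.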

Experiment [9] has as its target Ubiquitin carboxyl-terminal hydrolase 2 (Homo sapiens) (UniProt O75604). Description: qHTS Validation Assay for Inhibitors of Ubiquitin-specific Protease USP2a Using CHOP2 as the Reporter (AID 463106). The essentials:
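USP2 core (10nM final) was preincubated with compound for 30min at RT in 20mM Tris-HCl pH 8.0, 2mM CaCl2, 2mM beta-mercaptoethanol, 0.05% CHAPS. Ub-CHOP2 and reporter substrate (25nM each) were added, and fluorescence (Ex 485/Em 531nm) was read after 60min.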

Experiment [10] has as its target DNA polymerase III PolC-type (Bacillus subtilis (strain 168)) (UniProt P13267). Description: qHTS Validation Assay for the Inhibitors of DNA Replication in Gram-Positive Bacteria (AID 485295).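 Also: reconstituted holoenzyme with PolC plus beta clamp SSB and primase; PicoGreen fluorescence of double-stranded DNA made on primed circular M13 template; series mostly up to about 57 µM.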 A digest of the protocol:
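Inhibition of DNA synthesis by the reconstituted PolC holoenzyme, monitored through PicoGreen staining of dsDNA formed from ssM13Gori, dNTPs and NTPs, with compound preincubation and room-temperature reaction.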

Experiment [11] concerns the target Tumor susceptibility gene 101 protein (Homo sapiens) (UniProt Q99816). Put plainly: qHTS Validation Assay for Iinhibitors of HIV-1 Budding by Blocking the Interaction of PTAP/TSG101 (AID 485342; calls by dose curve). The essentials:
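Compound wells held the Tsg101 binding domain (10 uM) and a FITC-conjugated PTAP peptide (50 nM) in buffer at pH 7.5 containing 0.15 M NaCl and 0.01% Tween 20; polarization was recorded after 20 min, r.t.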

Experiment [12] is described as follows: qHTS Validation Assay to Find Inhibitors of Chronic Active B-Cell Receptor Signaling (AID 485345; active = well fitted curve in the direction sought with a large enough effect in the main read-out, with a control signal flat, not every such curve was filed as active). A digest of the protocol:
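TMD8 ABC-DLBCL cells with dox-inducible green luciferase–IκBα fusion and red native luciferase; compounds 46 uM–3 nM, 4 h at 37C with doxycycline in 0.5% FBS IMDM. Green/red ratio normalized to basal and 10 uM MG-132.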

In experiment [13] the target is Beta-2 adrenergic receptor (Homo sapiens) (UniProt P07550). Put plainly: qHTS validation assay of beta-arrestin-biased ligands of beta2-adrenergic receptor (AID 485366). The essentials:
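Values derive from curve-fitted %Activity of a luminescent beta-arrestin recruitment reporter; compounds tested up to 46 microM on Tango cells for 18 hr at 37 degrees C, 5% CO2.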

Experiment [14] can be described thus: High Content Imaging Cell-Based qHTS for Inhibitors of the mTORC1 Signaling Pathway in MEF Cells (AID 2667).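 Also: Tsc2-/- p53-/- MEFs stably re-expressing wild-type Tsc2 exposed 24 h; series mostly up to about 38 µM.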 A digest of the protocol: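 MEF (Tsc2-/-, p53-/-, WT Tsc2 re-expressed); cpd 24 h, 37 °C; PFA fix; Alexa-488 anti-p-rpS6 Ser235/236, PI, Hoechst; IN Cell imaging; Hoechst/Alexa-488 intensity ratio; % active cells, thresholds set from rapamycin and DMSO wells.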

Experiment [15] in a line: qHTS Assay for Modulators of Human Peripheral Myelin Protein 22 (PMP22) Expression/Activity (AID 1967; active = well fitted curve in the direction sought with a large enough effect in the signal ratio; the % refers to the signal ratio). The essentials: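 Engineered MSC80 cells, Pmp22-promoter green and EF-alpha red luciferase reporters; 24h compound treatment at 37 °C. Concentration-response fits on green, red and ratio signals, each overlap-corrected, with %Activity normalized to untreated wells.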

For experiment [16], the target named is RecQ-like DNA helicase BLM (Homo sapiens) (UniProt P54132). Description: qHTS Validation Assay for Inhibitors of Bloom's syndrome helicase (BLM) (AID 2364). A digest of the protocol: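 BLM 50 nM in 25 mM Tris-HCl pH 8.0, 5 mM NaCl, 2 mM MgCl2, 1 mM DTT, 0.01% Tween-20, 2.5 ug/ml poly(dI-dC); 15 min cpd preinc, RT. Start: 200 nM forked DNA + 2 mM ATP (final). TAMRA read, 2 reads 2 h apart.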

Chain of Ferritin light chain (Equus caballus) (P02791 2-175 limits assumed): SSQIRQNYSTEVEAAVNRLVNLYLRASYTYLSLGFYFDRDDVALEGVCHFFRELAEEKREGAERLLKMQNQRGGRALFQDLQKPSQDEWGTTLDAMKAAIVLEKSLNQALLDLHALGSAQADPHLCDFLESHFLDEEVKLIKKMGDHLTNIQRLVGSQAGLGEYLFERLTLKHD
Chain of Ubiquitin carboxyl-terminal hydrolase 2 (Homo sapiens) (O75604 whole entry, looked up): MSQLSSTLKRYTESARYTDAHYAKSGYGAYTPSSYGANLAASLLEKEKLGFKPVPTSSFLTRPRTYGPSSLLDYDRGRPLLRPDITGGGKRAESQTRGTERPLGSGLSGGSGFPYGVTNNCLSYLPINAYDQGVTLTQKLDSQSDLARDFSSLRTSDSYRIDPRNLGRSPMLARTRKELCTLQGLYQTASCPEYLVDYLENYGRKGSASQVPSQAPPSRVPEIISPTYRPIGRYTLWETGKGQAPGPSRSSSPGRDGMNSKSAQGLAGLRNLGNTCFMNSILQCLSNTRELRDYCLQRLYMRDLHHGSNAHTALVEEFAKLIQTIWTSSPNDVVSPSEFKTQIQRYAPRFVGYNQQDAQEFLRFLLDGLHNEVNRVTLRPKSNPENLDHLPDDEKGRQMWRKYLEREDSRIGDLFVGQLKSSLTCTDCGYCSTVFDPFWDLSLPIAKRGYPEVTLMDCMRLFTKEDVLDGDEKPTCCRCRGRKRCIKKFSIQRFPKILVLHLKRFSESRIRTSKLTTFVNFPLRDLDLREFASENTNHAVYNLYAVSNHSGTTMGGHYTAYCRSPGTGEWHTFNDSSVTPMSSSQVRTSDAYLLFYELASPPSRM
Chain of Beta-2 adrenergic receptor (Homo sapiens) (P07550 whole entry, looked up): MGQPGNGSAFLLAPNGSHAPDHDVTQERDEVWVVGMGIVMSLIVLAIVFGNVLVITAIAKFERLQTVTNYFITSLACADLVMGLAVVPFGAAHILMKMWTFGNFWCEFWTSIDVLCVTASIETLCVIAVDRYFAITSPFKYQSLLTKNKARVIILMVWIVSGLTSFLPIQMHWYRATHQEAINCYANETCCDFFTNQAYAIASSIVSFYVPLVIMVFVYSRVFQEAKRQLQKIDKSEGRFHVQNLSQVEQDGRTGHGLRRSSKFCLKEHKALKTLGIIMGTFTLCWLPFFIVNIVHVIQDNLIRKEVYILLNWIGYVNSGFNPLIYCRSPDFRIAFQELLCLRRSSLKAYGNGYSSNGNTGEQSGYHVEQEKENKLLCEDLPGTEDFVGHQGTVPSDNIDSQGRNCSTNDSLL
Chain of ATP-dependent DNA helicase Q1 (Homo sapiens) (P46063 whole entry, looked up): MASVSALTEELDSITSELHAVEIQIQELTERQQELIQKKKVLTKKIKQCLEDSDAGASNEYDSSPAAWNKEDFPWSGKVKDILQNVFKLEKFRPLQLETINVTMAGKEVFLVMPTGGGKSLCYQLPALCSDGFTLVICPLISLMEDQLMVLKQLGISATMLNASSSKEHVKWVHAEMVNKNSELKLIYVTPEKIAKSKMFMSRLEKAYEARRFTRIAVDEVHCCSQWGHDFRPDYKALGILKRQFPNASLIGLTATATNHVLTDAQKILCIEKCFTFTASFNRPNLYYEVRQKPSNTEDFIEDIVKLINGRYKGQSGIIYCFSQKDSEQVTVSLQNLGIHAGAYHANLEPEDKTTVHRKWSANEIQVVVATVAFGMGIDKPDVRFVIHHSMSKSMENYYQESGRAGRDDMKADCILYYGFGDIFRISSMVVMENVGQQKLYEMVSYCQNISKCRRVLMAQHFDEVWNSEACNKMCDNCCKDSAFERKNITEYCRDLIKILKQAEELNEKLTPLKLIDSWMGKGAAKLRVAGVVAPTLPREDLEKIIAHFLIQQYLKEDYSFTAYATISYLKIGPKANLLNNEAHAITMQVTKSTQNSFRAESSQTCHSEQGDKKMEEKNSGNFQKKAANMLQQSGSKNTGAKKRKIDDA
Chain of DNA polymerase III PolC-type (Bacillus subtilis (strain 168)) (P13267 whole entry, looked up): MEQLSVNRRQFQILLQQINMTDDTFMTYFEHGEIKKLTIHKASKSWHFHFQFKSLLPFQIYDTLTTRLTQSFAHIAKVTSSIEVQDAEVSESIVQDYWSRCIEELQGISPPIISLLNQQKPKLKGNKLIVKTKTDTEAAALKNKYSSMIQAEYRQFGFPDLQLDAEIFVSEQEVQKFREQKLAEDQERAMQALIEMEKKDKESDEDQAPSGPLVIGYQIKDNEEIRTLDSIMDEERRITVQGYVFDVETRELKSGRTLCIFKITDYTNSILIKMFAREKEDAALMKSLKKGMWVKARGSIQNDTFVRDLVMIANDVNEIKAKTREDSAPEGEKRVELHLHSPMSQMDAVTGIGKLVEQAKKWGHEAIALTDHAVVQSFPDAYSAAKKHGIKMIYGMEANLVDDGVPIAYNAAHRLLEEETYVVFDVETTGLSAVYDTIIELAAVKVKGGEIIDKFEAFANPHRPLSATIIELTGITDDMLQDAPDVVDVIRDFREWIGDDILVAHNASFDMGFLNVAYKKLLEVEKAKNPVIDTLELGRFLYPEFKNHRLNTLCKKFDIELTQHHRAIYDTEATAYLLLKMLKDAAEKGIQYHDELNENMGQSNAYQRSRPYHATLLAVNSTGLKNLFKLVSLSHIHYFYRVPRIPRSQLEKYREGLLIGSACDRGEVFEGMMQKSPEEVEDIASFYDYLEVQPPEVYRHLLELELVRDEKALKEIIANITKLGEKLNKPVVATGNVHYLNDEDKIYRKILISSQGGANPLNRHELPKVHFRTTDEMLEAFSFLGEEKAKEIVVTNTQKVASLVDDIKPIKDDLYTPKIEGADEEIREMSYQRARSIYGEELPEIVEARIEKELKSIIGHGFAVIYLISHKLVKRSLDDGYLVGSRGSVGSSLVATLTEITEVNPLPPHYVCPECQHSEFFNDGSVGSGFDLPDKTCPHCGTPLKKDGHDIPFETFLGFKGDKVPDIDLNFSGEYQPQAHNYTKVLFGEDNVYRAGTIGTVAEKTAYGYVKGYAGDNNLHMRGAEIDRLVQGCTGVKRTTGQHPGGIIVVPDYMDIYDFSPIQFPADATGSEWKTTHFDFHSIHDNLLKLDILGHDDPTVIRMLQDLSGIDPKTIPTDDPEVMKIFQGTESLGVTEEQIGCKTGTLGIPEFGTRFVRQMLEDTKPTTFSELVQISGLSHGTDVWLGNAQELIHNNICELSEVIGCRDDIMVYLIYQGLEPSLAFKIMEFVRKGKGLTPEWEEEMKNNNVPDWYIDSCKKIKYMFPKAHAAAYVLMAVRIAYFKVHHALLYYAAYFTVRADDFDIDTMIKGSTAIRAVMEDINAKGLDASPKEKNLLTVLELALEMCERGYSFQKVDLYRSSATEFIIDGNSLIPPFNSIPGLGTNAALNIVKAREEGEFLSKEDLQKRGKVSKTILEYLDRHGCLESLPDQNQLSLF
Chain of Tumor susceptibility gene 101 protein (Homo sapiens) (Q99816 whole entry, looked up, the tested form may be a part): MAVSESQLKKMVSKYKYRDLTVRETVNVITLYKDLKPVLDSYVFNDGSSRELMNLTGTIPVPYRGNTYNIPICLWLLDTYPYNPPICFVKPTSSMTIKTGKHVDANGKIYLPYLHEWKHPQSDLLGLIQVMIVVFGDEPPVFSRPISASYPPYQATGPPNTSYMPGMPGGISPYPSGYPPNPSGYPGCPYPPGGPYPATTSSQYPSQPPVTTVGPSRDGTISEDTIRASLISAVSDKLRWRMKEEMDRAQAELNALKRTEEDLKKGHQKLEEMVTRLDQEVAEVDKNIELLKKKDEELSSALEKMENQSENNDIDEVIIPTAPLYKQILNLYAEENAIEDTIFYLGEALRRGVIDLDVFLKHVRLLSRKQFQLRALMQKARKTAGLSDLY

`C=CCn1c(=O)c2c(nc(-c3ccc(S(=O)(=O)O)cc3)n2C)n(C)c1=O`: the Potency result in [1], in experiment [2], in experiment [3], in experiment [4], in [6] and in experiment [7] was “inactive” each time. Besides, the Potency entry in experiment [8], in [9] and in experiment [10] was “inactive” throughout. Moreover, the call in experiment [5], in experiment [11], in [12] and in experiment [13] was inactive.
In the case of `O=c1ccn([C@@H]2O[C@H](COP(=O)(O)OP(=O)(O)O)[C@@H](O)[C@H]2O)c(=O)[nH]1`, the Potency entry in [1], in experiment [2], in experiment [4], in experiment [6], in experiment [14] and in [8] was “inactive” each time. Besides, the Potency entry in experiment [9] and in experiment [10] was “inactive” in each case. Besides, the outcome in experiment [5] and in experiment [12] was inactive.
Consider `c1ccc(C2CN3CCSC3=N2)cc1` (stereo unspecified), for which the Potency result in [2], in experiment [3], in [4], in experiment [6], in experiment [14] and in experiment [7] was “inactive” each time. The Potency entry in [8], in experiment [9] and in experiment [10] was “inactive” throughout. The outcome in experiment [5], in experiment [11], in experiment [12] and in experiment [13] was inactive.
Consider `Cn1c(=O)c2[nH]c(-c3ccc(S(=O)(=O)O)cc3)nc2n(C)c1=O`, for which the result in [15], in experiment [5], in experiment [11] and in experiment [13] was inactive. The Potency entry in [4], in experiment [14], in experiment [7], in experiment [8], in experiment [9] and in experiment [10] was “inactive” in each case.
Take `C=C1C[C@@]23CC[C@H]4[C@@](C)(CCC[C@@]4(C)C(=O)O)[C@@H]2CC[C@]1(O)C3`: the result in experiment [5], in experiment [11], in experiment [12] and in experiment [13] was inactive. In addition, the Potency entry in experiment [6], in [14], in [7], in experiment [9] and in experiment [10] was “inactive” each time.
`Cn1cc(C(=O)OCC2CCN(CCNS(C)(=O)=O)CC2)c2ccccc21`: the Potency in [1] was 8.91 µM (active). The Potency result in [4], in experiment [16], in experiment [6], in [14], in [7] and in experiment [8] was “inactive” throughout. The Potency result in experiment [9] and in experiment [10] was “inactive” each time. For the same compound, the result in [11], in [12] and in [13] was inactive.
`COc1cc([C@@H]2c3cc4c(cc3[C@H](O)C3COC(=O)[C@@H]32)OCO4)cc(OC)c1OC` (stereo partly specified): the Potency entry in [3], in experiment [4], in [16], in [6], in experiment [9] and in [10] was “inactive” throughout. Also, the call in experiment [11] and in [13] was inactive.
With `O=C(OCCN1CCOCC1)C1(c2ccccc2)CCCCC1`, in experiment [1], the Potency was 4.47 µM (active). The outcome in experiment [15], in experiment [5], in [11], in experiment [12] and in experiment [13] was inactive. Moreover, the Potency result in experiment [3], in experiment [4], in experiment [6], in experiment [14], in experiment [8] and in [9] was “inactive” each time. The Potency entry in experiment [10] is “inactive”.
As for `N=C(N)c1ccc(N)cc1`, the Potency in experiment [1] was 14.1 µM (active). Also, the Potency entry in experiment [2], in experiment [4], in experiment [6], in [14], in experiment [7] and in experiment [8] was “inactive” throughout. Further, the Potency entry in [9] and in experiment [10] was “inactive” throughout. The outcome in experiment [11] and in experiment [13] was inactive.
Take `N#C/C(=C\c1ccc(O)c(O)c1)C(=O)NCCCNC(=O)/C(C#N)=C/c1ccc(O)c(O)c1`: the result in [5] and in experiment [11] was inactive. Further, the Potency entry in experiment [6], in experiment [14], in experiment [7], in experiment [8] and in [9] was “inactive” each time.
